# Shown are actives, neighbours in structure and some others; about 19% of the full set was active somewhere.
# HepG2 tox: qHTS for Inhibitors of TGF-b: Cytotox Counterscreen | Potency, µM (highest dose often 46.1 µM), for the others: at the highest dose activity change, negative = cytotoxicity, most hits filed as cytotoxic | AID 588856, 2011 | HepG2 CAGA-GFP viability, ATP luminescence, 18 h | 410,000 compounds, 0.76% hits; also: potency is read from the fitted curve at half-maximal effect
#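 CellTiter-Glo luminescence gave cytotoxicity after 18 hours at 37 degrees C. The cells were HepG2 CAGA-GFP in 1% FBS DMEM, stimulated with 500 pg/mL TGF-beta after compound addition. %Activity was normalised to no-cell wells (complete cell-killing) and DMSO (no toxicity), and curves were fitted and classified.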
# IL-1B inflam inh: qHTS for Inhibitors of Inflammasome Signaling: IL-1-beta AlphaLISA Primary Screen; THP-1 LPS/ATP IL-1B secretion, AlphaLISA, 16 h; stronger effect = lower value; activity change, % at 57.5 µM; 360,000 compounds, 4.7% hits; in the data active = activity change below about -50%; inconclusive = mostly about -30% to -49%; also: % is scaled to controls: 0 for no effect and ±100 for the full control effect
#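 Secreted IL-1B measured by AlphaLISA bead assay after 16 h compound exposure of THP-1 cells; compounds (final up to 57.5 uM) added 1 h before LPS (250 ng/mL) and ATP (1.25 mM) stimulation; lower signal means less secretion.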
# TDP1 block: qHTS Assay for Inhibitors of Tyrosyl-DNA Phosphodiesterase (TDP1). recombinant TDP1, AlphaScreen DNA substrate cleavage. 350,000 compounds, 0.28% hits. Potency, µM (series often up to 130 µM), inactives show top-dose activity change, negative = inhibition, usual class: inhibitors; also: potency is read from the fitted curve at half-maximal effect; % is scaled to controls: 0 for no effect and ±100 for the full control effect; nearly all actives have a fitted effect of over 40% in size
# Target sequence (Q9NUW8 whole entry, looked up): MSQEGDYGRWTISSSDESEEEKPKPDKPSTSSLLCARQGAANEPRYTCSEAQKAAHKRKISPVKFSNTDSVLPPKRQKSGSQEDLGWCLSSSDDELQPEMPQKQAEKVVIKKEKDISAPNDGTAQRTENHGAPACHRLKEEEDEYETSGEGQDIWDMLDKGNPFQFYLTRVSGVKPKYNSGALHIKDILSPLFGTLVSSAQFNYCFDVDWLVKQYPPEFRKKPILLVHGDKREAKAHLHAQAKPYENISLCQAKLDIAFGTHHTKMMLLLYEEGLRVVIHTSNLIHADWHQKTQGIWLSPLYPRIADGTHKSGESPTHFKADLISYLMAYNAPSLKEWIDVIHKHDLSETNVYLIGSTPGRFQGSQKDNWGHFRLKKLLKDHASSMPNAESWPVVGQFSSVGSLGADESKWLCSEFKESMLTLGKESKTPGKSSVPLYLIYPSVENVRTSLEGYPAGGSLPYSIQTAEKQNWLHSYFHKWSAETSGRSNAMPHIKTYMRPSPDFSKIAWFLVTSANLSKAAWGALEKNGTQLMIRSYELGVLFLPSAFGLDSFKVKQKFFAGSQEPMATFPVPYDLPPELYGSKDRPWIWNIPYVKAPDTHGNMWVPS
#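 Steps: enzyme plus compound, 15 min RT; add biotin/phosphotyrosine-FITC oligonucleotide (15 nM final), react 5 min; add donor/acceptor beads (10 ug/ml final), 10 min; read AlphaScreen. Tdp1 at 1 nM final.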
# DT40 TDP1 CPT: qHTS for Inhibitors of human tyrosyl-DNA phosphodiesterase 1 (TDP1): qHTS in cells in presence of CPT. chicken DT40 Tdp1-/-;hTDP1 cells + 20 nM CPT, ATP luminescence, 48 h. Potency, µM (doses to about 46.2 µM), inactives show top-dose activity change, negative = growth inhibition, most hits filed as inhibitors. 420,000 compounds, 12% hits. AID 686979, 2013; also: potency is read from the fitted curve at half-maximal effect; % is scaled to controls: 0 for no effect and ±100 for the full control effect; nearly all actives have a fitted effect of over 55% in size
#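 Chicken DT40 Tdp1-/- cells complemented with human TDP1, 400 cells/well, exposed to compounds plus 20 nM camptothecin for at least 48 h at 37 C; viability read as ATP content by CellTiter-Glo luminescence.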
# TGFb SMAD3 inh: qHTS for Inhibitors of TGF-b. HepG2 CAGA-GFP TGF-b/SMAD3 reporter, GFP fluorescence, 18 h; TGF-beta stimulated, 500 pg/mL final. Potency, µM (series often up to 46.1 µM), without a hit: top-dose activity, negative = inhibition, actives largely listed as inhibitors. 410,000 compounds, 1.2% hits. AID 588855, 2011; also: potency is read from the fitted curve at half-maximal effect; % is scaled to controls: 0 for no effect and ±100 for the full control effect; nearly all actives have a fitted effect of over 65% in size
#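 Inhibition of TGF-beta-driven CAGA-GFP reporter expression in HEPG2 cells is measured by cellular GFP fluorescence after 18 h stimulation with 500 pg/mL recombinant TGF-beta in 1% FBS medium at 37 degrees C.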
# DT40 TDP1 no CPT: qHTS for Inhibitors of human tyrosyl-DNA phosphodiesterase 1 (TDP1): qHTS in cells in absence of CPT | DT40 Tdp1-/- hTDP1 cells, no CPT, ATP luminescence, 48 h | AID 686978, 2013 | Potency, µM (doses to about 46.2 µM), for inactives: at the highest dose activity change, negative = growth inhibition, most hits filed as inhibitors | 420,000 compounds, 15% hits; also: potency is read from the fitted curve at half-maximal effect; % is scaled to controls: 0 for no effect and ±100 for the full control effect; nearly all actives have a fitted effect of over 55% in size
#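 No-CPT arm: Tdp1-/-;hTDP1 DT40 cells (400/well) plus compounds, incubated ≥48 hr at 37 °C. Readout CellTiter-Glo luminescence.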
# Active calls of the source: *; ? = inconclusive; nt = not tested or not shown. Unless noted, calls follow the shape of the dose curve; as a rule, active = well fitted curve in the direction sought with a large enough effect; inconclusive = small, poorly fitted or top-dose-only effect, or another doubt; inactive = no such curve, though single readings can be large; an effect the other way counts as inactive or inconclusive.
SMILES,HepG2 tox,IL-1B inflam inh,TDP1 block,DT40 TDP1 CPT,TGFb SMAD3 inh,DT40 TDP1 no CPT
COc1ccc(-c2nc3ccc(C)cn3c2Cc2cccc(F)c2)cc1OC,-22%,-15,nt,?,?,21µM*
COc1ccc(S(=O)(=O)Nc2cccc(Cl)c2)cc1OC,-7%,-14,6%,5%,0%,11%
Cc1ccc(C)c(CN2CCC3(CCC(CNC(=O)c4ccnn4C)O3)CC2)c1 (configuration not stated),nt,nt,nt,-6%,nt,-28%
Cc1cccc(N2CCN(C(=O)C3CCN(S(=O)(=O)N4CCOCC4)CC3)CC2C)c1 (configuration not stated),4%,22,2%,18µM*,2%,21µM*
Oc1c(N=NC(=S)Nc2ccccc2F)c2ccccc2n1Cc1ccccc1,-23%,-8,10%,7.3µM*,-22%,5.8µM*
COc1cc(NS(=O)(=O)c2csc(C(N)=O)c2)cc(OC)c1,0%,37,nt,-24%,35%,4%
CCOc1ccc(CNC(=O)C2=Cc3cccc(OC)c3OC2)cc1,-10%,nt,5%,?,-22%,?
Cc1ccc(Cl)cc1NS(=O)(=O)c1ccccc1,-18%,18,nt,-6%,-3%,?
Cn1c2ccccc2c(=O)c2c(=O)n(C3CCCCC3)c(-c3cccs3)nc21,1%,37,5%,?,11%,?
CC(NC(=O)c1cnn2c1NC(=C1CC1)C=C2C(F)F)c1ccncc1 (configuration not stated),-3%,nt,nt,-21%,-3%,-8%
Cc1cc(C)c(-c2csc(-c3cc4ccccc4oc3=O)n2)cc1C,-2%,nt,-4%,-27%,-1%,?
CCn1ccnc1CN(C)Cc1cn(-c2ccc(C)cc2)nc1-c1cccc(C)c1,-81%,-249*,-3%,?,?,-108%
COc1ccc(C2=Nc3cccc4cccc(c34)N2)cc1,-15%,17,-8%,?,-17%,16µM*
C=CCn1c(C)nnc1SCC(=O)N1c2ccccc2NC(=O)C1(C)C,17%,-2,nt,9%,9%,?
CN(C)c1ccc(/C=C/c2ccnc3ccc(Cl)cc23)cc1,-34%,nt,nt,?,?,13µM*
Cc1c(O)ccc(C(=O)CN2CCN(c3ccccc3)CC2)c1O,-32%,9,3%,?,12%,23µM*
COc1ccc(-c2cc3nc(C)c(CCC(=O)NC(C)c4ccccc4)c(C)n3n2)c(OC)c1 (configuration not stated),-24%,nt,7%,-23%,?,?
Cc1ccc(CNc2nc(-c3ccco3)nn2S(C)(=O)=O)cc1,-8%,nt,1%,6%,-5%,-6%
O=C(NCc1ccccc1Cl)c1ccc(CSCc2ccccc2Cl)o1,-22%,nt,5%,16µM*,?,21µM*
Cc1ccc(-c2[nH]c3ccccc3c2C(C[N+](=O)[O-])c2ccco2)cc1 (configuration not stated),16µM*,-1,8%,?,?,?
CCCCC(=O)Nc1ccc(OCc2cc(=O)n3c(C)csc3n2)cc1,5%,nt,1%,?,-10%,?
O=C1C=C(N2CCCCC2)c2ccccc2C1=O,-103%,-97*,nt,3.7µM*,2.8µM*,6.5µM*
CC1CCCCC1NC(=O)CCCn1c(=S)[nH]c2ccccc2c1=O (configuration not stated),-11%,11,0%,-18%,-9%,-21%
C=C(C)COc1ccc(-c2[nH]ncc2-c2ccccc2OC)c(O)c1,18µM*,-60*,6%,26µM*,?,26µM*
CCOc1ccc(CCNC(=O)c2ccc3[nH]c(C)c(C)c3c2)cc1,-28%,nt,13%,?,0%,21µM*
SMILES,HepG2 tox,IL-1B inflam inh,TDP1 block,DT40 TDP1 CPT,TGFb SMAD3 inh,DT40 TDP1 no CPT
CN(Cc1ccccc1)C(=O)c1ccco1,1%,-6,0%,-17%,-1%,8%
CCOC(=O)C1=C(CN2CCC(C)CC2)NC(=O)NC1c1ccc(F)cc1 (configuration not stated),-24%,nt,-6%,-5%,-12%,-26%
CC(=O)c1c(-c2ccccc2)[nH]c2ccccc12,-21%,-7,nt,13µM*,-1%,13µM*
Cc1ccccc1-n1c(Cn2c(=O)sc3ccccc32)nnc1SCC(=O)N1CCCC1,11%,-7,1%,-19%,20%,-4%
CCOc1ccc(S(=O)(=O)NCc2nc3cccnc3n2Cc2ccccc2OC)cc1,-28%,nt,11%,?,?,?
CCOc1ccc(-c2[nH]ncc2Oc2ccccc2OCC)c(O)c1,-78%,-15,6%,6.5µM*,?,?
Cc1cc(C)nc(NS(=O)(=O)c2ccc(N=NN(C)C)cc2)n1,6%,33,nt,-12%,-4%,-21%
CCOC(=O)c1cccc(NS(=O)(=O)c2cc(-c3cnc(C4CC4)o3)ccc2C)c1,-49%,nt,11%,2.6µM*,18µM*,2.1µM*
COc1cccc(C(C(=O)NC(C)(C)C)N(Cc2ccco2)C(=O)CCC(=O)Nc2cc(C)on2)c1OC (configuration not stated),-7%,-12,5%,3%,-1%,29µM*
CCOC(=O)c1c(CSC(=N)N)n(-c2ccc(Br)cc2)c2cc(Br)c(OC(C)=O)cc12,-19%,-109*,5%,?,10%,23µM*
Brc1ccc(C=Nc2ccc(Nc3ccccc3)cc2)s1,-30%,-11,0%,?,-17%,16µM*
Fc1ccc(-n2ncc3c(N4CCN(Cc5ccccc5)CC4)ncnc32)cc1,-13%,nt,10%,-12%,-3%,-21%
CN1CCc2c(OCc3ccc(F)cc3)cccc2C1=O,-6%,-21,-4%,-21%,17%,?

# From PubChem BioAssay
